Experimental data: PubChem BioAssay

Target: Torsin-1A (Homo sapiens) (UniProt O14656)
Experiment: small-molecule binders of mutant TOR1A in lysate, primary screen, cell lysate, small-molecule microarray, COS7 lysate, 635/667 nm fluorescence (AID 1150);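 note: score pools 667 nm emission and signal to noise measuring lysate protein binding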
Details: COS7 hTOR1A mutant lysate, 635 nm fluorescence, higher = more signal

Sequence of Torsin-1A (Homo sapiens) (O14656 whole entry, looked up): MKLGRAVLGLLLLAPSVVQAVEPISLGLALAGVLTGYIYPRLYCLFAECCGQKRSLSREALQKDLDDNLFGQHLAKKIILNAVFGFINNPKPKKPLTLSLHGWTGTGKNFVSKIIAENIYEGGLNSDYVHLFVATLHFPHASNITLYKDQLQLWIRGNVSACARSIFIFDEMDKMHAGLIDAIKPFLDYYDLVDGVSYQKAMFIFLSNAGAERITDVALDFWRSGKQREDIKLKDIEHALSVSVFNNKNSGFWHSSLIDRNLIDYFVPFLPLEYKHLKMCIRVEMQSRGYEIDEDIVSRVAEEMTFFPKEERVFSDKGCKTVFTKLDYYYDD

Q: How did the composite z-score turn out when `O[C@@H](Cc1ccccc1)[C@@H](/C=C/C1CC1)N(CC#Cc1ccccc1)Cc1ccccc1Br` was run?
A: -0.744

Q: With `CCCC1(C(=O)OC)C=C2C(=C(C)C(=O)C2C)CN1` (stereo not given) as the compound, how does the composite z-score read?
A: -0.0341

Q: How did the composite z-score turn out when `O=C1C2C=CC(C(O)c3ccco3)N(Nc3ccccc3F)C2C(=O)N1c1ccccc1` (stereo not given) was run?
A: -0.0102

Q: Which composite z-score does the source give for `COc1ccc([Si](C)(C)[C@@H]2[C@@H](CCO)O[C@]3(C(=O)N(Cc4ccccc4)c4ccc(N5C(=O)c6cccc7cccc5c67)cc43)[C@H]2C)cc1` here?
A: -0.909

Q: How did the composite z-score turn out when `CC(C)=C1C(=O)C(c2ccccc2)=C2CN3C(=O)N(CCc4ccccc4)C(=O)[C@]3(Cc3ccc(C(F)(F)F)cc3)[C@H]21` was run?
A: -0.336

Q: Which composite z-score does the source give for `CCCCCN1CC=CC23O[C@@H]4/C=C\CCC(C)OC(=O)C4[C@H]2C(=O)N(C(CO)C(C)C)[C@@H]3C1=O` (stereo not given in full) here?
A: -0.303

Q: Which composite z-score does the source give for `COC(=O)[C@@]1(Cc2ccc(OC)cc2)[C@H]2c3cc(C(=O)N4CCCC4)n(CCO)c3C[C@H]2CN1C(=O)c1ccccc1` here?
A: 1.44

System: Sonic hedgehog protein (Shh)
Experiment: small-molecule binders of Shh protein, primary screen, biochemical, small-molecule microarray, 635/667 nm fluorescence (AID 1151);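 note: Shh protein binding to compounds spotted on small-molecule microarray slides; score combines spot fluorescence intensity with signal-to-noise across triplicate slides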
Details: small-molecule microarray binding, 635 nm fluorescence; higher = more signal

Q: Which composite z-score does the source give for `CCOC(=O)C[C@H]1[C@H](OC(=O)c2ccccc2-c2ccccc2)[C@@H](NC(=O)c2ccc3ccccc3c2)c2cc(OCCCO)ccc2N1C(=O)c1ccccc1` here?
A: 0.536

Q: Which composite z-score does the source give for `O=C1OCCC=C[C@H]2OC34C=CCN(Cn5nnc6ccccc65)C(=O)[C@H]3N(CCCO)C(=O)[C@@H]4C12` (stereo not given in full) here?
A: -0.128

Q: How did the composite z-score turn out when `O=C(C1N=C(c2ccc(OCCCO)cc2)N(c2ccccc2)O1)N1CCCCC1` (stereo not given) was run?
A: 0.17

Q: Which composite z-score does the source give for `CCCCC[C@H]1OC[C@@]23C=C(Br)[C@@H](CC12)[C@@]1(CO1)C3=O` (stereo not given in full) here?
A: 0.647

Q: How did the composite z-score turn out when `C=CC[C@]1(C(=O)N2CCCCC2)N=C(c2ccc(OCCCO)cc2)O[C@H]1c1ccccc1CN=[N+]=[N-]` was run?
A: -0.27

Q: With `COCCCNC(=O)[C@@H]1c2ccccc2C(=O)N(C(C)C)[C@H]1c1ccc(CO)cc1` as the compound, how does the composite z-score read?
A: 0.499

Q: `CCCCN1CC=CC23O[C@@H]4/C=C\CCC(C)OC(=O)C4[C@H]2C(=O)N(CCCO)[C@@H]3C1=O` (stereo not given in full) was tested. Which composite z-score did it give?
A: -0.36

Q: Which composite z-score does the source give for `CN(C)C(=O)[C@]1(CCC(=O)OC(C)(C)C)N=C(c2ccc(OCCCO)cc2)O[C@@H]1c1ccccc1CN=[N+]=[N-]` here?
A: -0.646

Q: `C=CCNC(=O)[C@@H]1[C@H]2C(=O)O[C@H](c3ccccc3)[C@H](c3ccccc3)N2[C@H](c2ccc(OCCO)cc2)[C@@]12C(=O)N(C(=O)OCCOC)c1ccc(C#Cc3ccc(OC)cc3)cc12` was tested. Which composite z-score did it give?
A: 1.88

Q: How did the composite z-score turn out when `CCCN1C(=O)[C@@]2(Cc3ccccc31)N=C(c1ccc(OCCCO)cc1)O[C@H]2c1ccccc1` was run?
A: 1.01

Q: Which composite z-score does the source give for `CC1CC/C=C\[C@H]2OC34C=CCN(Cc5ccccc5)C(=O)[C@H]3N(C(CO)C(C)C)C(=O)[C@@H]4C2C(=O)O1` (stereo not given in full) here?
A: -0.0532

Q: For `C=C(COC)/C(=C/C[C@H](OC(=O)c1ccncc1)c1ccc(CO)o1)c1cnc2ccccc2c1`, which composite z-score is on record?
A: 2.07

Q: Which composite z-score does the source give for `COc1ccc(C#Cc2ccc3c(c2)[C@]2(C(=O)N3)[C@H](c3ccc(O)cc3)N3[C@H](c4ccccc4)[C@H](c4ccccc4)OC(=O)[C@H]3[C@@H]2C(=O)Nc2nc3ccccc3s2)cc1` here?
A: 0.329

Q: How did the composite z-score turn out when `[N-]=[N+]=Nc1ccccc1C[C@@]1(C(=O)N2CCOCC2)N=C(c2ccc(OCCCO)cc2)O[C@@H]1c1ccccc1` was run?
A: -0.227

Q: Which composite z-score does the source give for `C=C[C@@H](CO)N(Cc1ccc(OC)cc1)S(=O)(=O)c1ccc(Br)cc1` here?
A: -0.0145

Q: With `COc1ccc(CCNC(=O)[C@@]2(Sc3ccc(C)cc3)CC(=O)N(Cc3ccccc3C(F)(F)F)[C@@H]2c2ccc(CO)cc2I)cc1` as the compound, how does the composite z-score read?
A: -0.649

Q: For `CCOC(=O)C[C@H]1[C@H](OC(=O)c2ccccc2-c2ccccc2)[C@@H](NC(=O)c2ccc3ccccc3n2)c2cc(OCCCO)ccc2N1C(=O)Cc1ccc(OC)cc1`, which composite z-score is on record?
A: 0.336

Q: With `C=CCN1Cc2ccccc2[C@@H]2OC(c3ccc(OCCCO)cc3)=N[C@]2(CC=C)C1=O` as the compound, how does the composite z-score read?
A: 1.81

Q: `O=C(Cc1ccccc1)[C@H]1C2C=CCCC(c3ccccc3)=C2CN1Cc1ccccc1` (stereo not given in full) was tested. Which composite z-score did it give?
A: 0.0701

Q: For `C=CC[C@@]1(C(=O)NCCCOC)N=C(c2ccc(OCCCO)cc2)O[C@@H]1c1ccccc1N=[N+]=[N-]`, which composite z-score is on record?
A: -0.388

Q: For `COc1cccc(C)c1NC(=O)O[C@H]1[C@H](OC(=O)Nc2ccc3c(c2)OCO3)[C@@H](OC(=O)Nc2ccc3c(c2)OCO3)[C@@H](OC)O[C@@H]1CO`, which composite z-score is on record?
A: 1.54

Q: How did the composite z-score turn out when `C=CCC(OC(C)=O)[C@@H]1[C@@H](N(Cc2ccc(-c3ccccc3)cc2)C(=O)c2ccc(-c3ccccc3)cc2)c2cc(OCCCO)ccc2N1C(=O)c1ccc2ccccc2c1` (stereo not given in full) was run?
A: 0.255

Q: With `COC(=O)C(CC#Cc1ccc2c(c1)[C@]1(C(=O)N2)[C@H](c2ccc(O)cc2)N2[C@H](c3ccccc3)[C@H](c3ccccc3)OC(=O)[C@H]2[C@@H]1C(=O)NC[C@H](O)c1ccccc1)C(=O)OC` as the compound, how does the composite z-score read?
A: 1.68
